From ChEMBL document CHEMBL4513216, “Probing the Open Global Health Chemical Diversity Library for Multistage-Active Starting Points for Next-Generation Antimalarials” (ACS Infect Dis, 2020)
About 8,600 (12%) of roughly 69,000 compounds showed an effect of 50% or more. What follows is part of a selection rich in strong results, with near analogues and random picks from the rest.

system: Plasmodium berghei; assay: Screen against P. berghei liver stage (PbLuc), transformed with Luciferase, at 10uM; format: functional, HepG2; settings: tested at 10 uM

SMILES	INHIBITION [%]
N#CCSCC(=O)NCC1CCCCC1	18.6
CC(C)CN1CCN(C(=O)CCn2cccn2)CC1	2.4
Cc1ccc(NC(=O)N2CCOC(C(N)=O)C2)cc1C(F)(F)F (centres undefined)	-14.3
Cc1nn(-c2ccccc2)cc1C(=O)N1CCCC(n2ccnc2C)C1 (centres undefined)	27.6
O=C(NCCOc1ncc(Cl)cc1Cl)c1cccnc1	19.4
NC(=O)c1cc2c(nc1Oc1cccc(CN3CCCC3)c1F)CCC2	62.1
Cn1cc(-c2nnn3c2COC(CNCc2ccccn2)C3)cn1 (centres undefined)	46.3
O=C(O)c1cccc(CN2CCC(c3ccnc4ccnn34)CC2)c1	28
CCCN(C1CCc2ccccc2C1)S(C)(=O)=O (centres undefined)	2.97
CCn1cc(CN2CCN(CC(O)c3ccc(C)cc3C)CC2)cn1 (centres undefined)	5.11
CN(C)Cc1ccnc(C2CCCN2Cc2cc3ccccc3s2)n1 (centres undefined)	19.6
NC(=O)c1cc2c(nc1-c1ccoc1)CCC2	30.3
CS(=O)(=O)N[C@H]1CCO[C@]2(CCN(C(=O)c3ccccn3)C2)C1	4.27
CNC(=O)NC(=O)CCSCc1cc(F)cc2cccnc12	11.5
COc1ccc(CCC(=O)N(C(C)C)C2CCOCC2)cc1	-42.1
CN(C)CCN1CCC2(CCCN(Cc3cccn3C)C2)C1=O (centres undefined)	33.1
O=C1CC2(CNCCN(C(=O)Nc3ccccc3)C2)CN1 (centres undefined)	16.1
O=C(NCc1ccc(CN2CCCC2)cc1)NC1(CO)CCCC1	62.8
O=C1[C@H]2CN(c3ncccn3)C[C@H]2CN1CCN1CCCC1	19.5
NCCCn1nc(C(F)(F)F)c2c1CCC2	27.8
Cc1nc(N2CCC3(CCCN(C(C)C)C3=O)C2)c2sccc2n1 (centres undefined)	81.6
NC(=O)NC(CC(=O)N1CCc2sccc2C1)c1cccc(Br)c1 (centres undefined)	14.9
Cc1cc(C)n(Cc2ccc(-c3noc(C(=O)NC[C@@H](C)O)n3)cc2)n1	-4.28
CCc1nc2ccccc2c(=O)n1CC1(O)CCNCC1	28
COCC(=O)N1CCO[C@H]2[C@H](OCc3cccnc3)CC[C@@H]21	-15.7
COc1ccnc(NC(Cc2ccccc2)C(=O)N(C)C)n1 (centres undefined)	8.7
COCCC(=O)N1CCC(c2noc3nc(C)cc(C(F)(F)F)c23)CC1	38.1
COCCN(CCOC)C(=O)NC1CCCCC1	50.8
CCC(C)NC(=O)CCc1ccc(OCC(F)(F)F)c(OC)c1 (centres undefined)	31.9
